# AMA1-RON2 inh = qHTS for Inhibitors of AMA1-RON; Towards Development of Antimalarial Drug Lead: Primary Screen; AID 720542, 2013; actives 0.2% (n = 360,000); AlphaScreen AMA1-biotinylated RON2 peptide binding; Plasmodium falciparum AMA1 (3D7) - RON2 peptide interaction; Potency, µM (series often up to 58.2 µM), for inactives: at the highest dose activity change, negative = inhibition, hits mostly inhibitors;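 note: 0% = vehicle wells and -100% = peptide control; nearly all actives have a fitted effect of over 45% in size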
#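 AMA1 (3D7) with his tag at 25 nM final met compounds first, then biotinylated RON2 peptide at 25 nM; detection used donor plus acceptor beads, 10 µg/mL apiece, read by AlphaScreen after 30 min at room temperature.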
# Pf growth 48h = Primary qHTS for delayed death inhibitors of the malarial parasite plastid, 48 hour incubation | P. falciparum luciferase growth in erythrocytes, 48 h | Potency, µM (doses to about 28.7 µM), for inactives: top-dose activity change, negative = inhibition, hits mostly inhibitors | actives 5.9% (n = 310,000)
#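 Luminescence readout; reporter = integrated firefly luciferase in P. falciparum. RBC culture at 2% hematocrit, 0.1% parasitemia final, 37 C/5% CO2; decreased signal taken as growth inhibition.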
# Vaccinia Venus = qHTS for Stage-Specific Inhibitors of Vaccinia Orthopoxvirus: Venus Reporter Primary qHTS. Potency, µM (top dose mostly 36.5 µM), inactives show at the top dose activity change, negative = inhibition, usual class: inhibitors. actives 0.46% (n = 330,000). AID 720580, 2013. Vaccinia virus Venus reporter expression, fluorescence; calls by dose curve; tested in A549 cells; note: nearly all actives have a fitted effect of over 30% in size
# Pf growth 96h = Primary qHTS for delayed death inhibitors of the malarial parasite plastid, 96 hour incubation; P. falciparum luciferase reporter growth, 96 h; Potency, µM (highest dose often 28.7 µM), without a hit: at the highest dose activity change, negative = inhibition, actives largely listed as inhibitors; actives 6.9% (n = 320,000); AID 504834, 2011
#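 Two-generation exposure (96 h) targets delayed-death phenotype. Reporter parasites carrying integrated firefly luciferase, in red cells at 2% hematocrit and 0.05% parasitemia final, kept at 37 C, 5% CO2; luminescence loss indicates inhibition.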
# Vaccinia mCherry = qHTS for Stage-Specific Inhibitors of Vaccinia Orthopoxvirus: mCherry Reporter Primary qHTS; Vaccinia virus mCherry reporter infection, fluorescence; actives 0.63% (n = 310,000); Potency, µM (top dose mostly 36.5 µM), for inactives: at the highest dose activity change, negative = inhibition, most hits filed as inhibitors; AID 720579, 2013; calls by dose curve; tested in A549 cells; note: nearly all actives have a fitted effect of over 35% in size
# Starred values were filed as active, the others as inactive; i = inactive; ? = inconclusive; . = no result shown; [ ] = another dose, or the depositor's remark. Compounds with a hit are over-represented: about 8.7% of the library has one in this group of screens. Unless noted, calls come from the whole dose curve; as a rule, active = well fitted curve in the direction sought with a large enough effect; inconclusive = small, poorly fitted or top-dose-only effect, or another doubt; inactive = no such curve, though single readings can be large; an effect the other way counts as inactive or inconclusive. Unless noted, % is set by controls: 0 for no effect and ±100 for the full control effect; potency is the fitted concentration of half-maximal effect.
SMILES,AMA1-RON2 inh,Pf growth 48h,Vaccinia Venus,Pf growth 96h,Vaccinia mCherry
CC1(C)CC(=O)C2=C(C1)O[C@@]1(CCCCN3C(=O)c4ccccc4C3=O)Cc3cc(C#N)ccc3C2O1,.,1.5µM*,.,49%[5.75 µM],.
O=C(c1ccc(OC2CCN(Cc3ccccc3C(F)(F)F)CC2)cc1)N1CCCCC1,-16%,?,?,3.3µM*,?
COc1cc(Br)c(CCNC(=O)c2ccco2)cc1OC,4%,5.2µM*,.,?,.
O=C(NC1CCCCCC1)c1cc2c(Cl)nc3ccccc3c2s1,.,.,-10%,.,-9%
Cc1cc(NC(=O)c2cnn(-c3ccccc3)c2-n2cccc2)ccc1Br,.,.,-9%,.,-13%
CCCCn1cc(S(=O)(=O)c2ccc(C)c(C)c2)c(=O)c2cc(F)c(N3CCN(C)CC3)cc21,.,.,-8%,.,-5%
Oc1oc(-c2ccccc2)nc1/C=N/c1ccccn1,-5%,-29%,-13%,12µM*,i
CCCCC(=O)Nc1ccccc1C(=O)OCc1cc(=O)n2nc(C3CCCCC3)sc2n1,.,.,-7%,.,-15%
O=C(NCc1ccccc1Cl)c1ccc(Cn2c(=O)c3cccn3c3cccnc32)cc1,.,.,-13%,.,-12%
Cc1ccc(NC(=O)N2CCC(c3nc4c(nnn4Cc4cccc(Cl)c4)c(=O)[nH]3)CC2)cc1,-9%,13µM*,.,0.029µM*,.
O=C(Nc1ccc(OC(F)F)cc1)c1nc(SCc2ccccc2F)ncc1Cl,.,.,-13%,.,13%
COc1cc2c(cc1OC)C(NC(=O)C(F)(F)F)C/C2=N\O (stereo unspecified),-15%,13µM*,2%,13%,-10%
CCc1ccccc1Nc1nn2c(=O)c3ccc(C(=O)NCCCOC(C)C)cc3nc2s1,.,13µM*,?,?,?
CCC(O)CNC(=O)c1cnn(-c2ncc3c(n2)-c2ccccc2CCC3)c1C1CC1 (stereo unspecified),.,.,-6%,.,-5%
COc1ccccc1N1CCN(c2ccnc3cc(Cl)ccc23)CC1,-19%,?,-28%,0.47µM*,11µM*
Cc1cccc(C(=O)NC(=O)Nc2ccc(-c3cc(C(F)(F)F)nn3-c3ccccc3)cc2)c1,.,.,-18%,.,-21%
Cc1cc(C)c2[nH]c(=O)c(C(c3nnnn3Cc3ccc4c(c3)OCO4)N3CCC(C)CC3)cc2c1 (stereo unspecified),14%,13µM*,0%,.,.
COc1ccc(C2c3ccc(O)cc3Oc3ncn(CCN4CCOCC4)c(=N)c32)cc1 (stereo unspecified),-8%,?,-21%,-27%,?
O=C(O)[C@@H](c1ccccc1)N1Cc2ccccc2C1=O,?,.,-6%,?,-11%
COc1ccc(CN2CCNC(=O)C2CC(=O)NC2Cc3ccccc3C2)c(OC)c1 (stereo unspecified),-5%,16%,-7%,2%,-5%
COc1cccc(Nc2ccc(N3CCCCC3)cc2)c1OC,.,4.7µM*,.,2.3µM*,.
COc1cc(CN2CCCC(c3nc(-c4ccncc4)ncc3-c3ccccc3)C2)ccc1O (stereo unspecified),.,.,0%,.,-12%
O=C(CCNC(=O)C1CCN(S(=O)(=O)c2ccc(F)cc2)CC1)NCc1ccc(Cl)cc1,17%,12%,.,30%,.
CC1CN(CC(=O)NCCC2COc3ccccc3O2)Cc2cc(Cl)ccc2O1 (stereo unspecified),.,.,-3%,.,-7%
CC1Cc2cc(S(=O)(=O)N3CCC(C(=O)N(C)Cc4ccco4)CC3)ccc2N1C(=O)C1CCC1 (stereo unspecified),0%,12µM*,.,?,.
SMILES,AMA1-RON2 inh,Pf growth 48h,Vaccinia Venus,Pf growth 96h,Vaccinia mCherry
O=C(C[n+]1cccc(Br)c1)c1ccc2ccccc2c1,.,.,-12%,.,-8%
CC(=O)c1cccc(NC(=O)c2ccc(CN3CCc4ccccc4C3)cc2)c1,-3%,15µM*,.,?,.
CC(C)C(C)NC(=O)CSc1nc2scc(-c3ccco3)c2c(=O)n1-c1ccccc1 (stereo unspecified),-3%,12µM*,0%,.,.
COc1ccc(/C=C/C(=O)Nc2cccc(F)c2)cc1S(=O)(=O)N1CCOCC1,2%,?,?,6.6µM*,-27%
COC(=O)c1sccc1S(=O)(=O)N(CC(=O)NCc1ccc(F)cc1)c1ccc(C)c(C)c1,.,.,-16%,.,-12%
N#Cc1c(N2CCCCC2)nc(N)c2c(N)nc3c(c12)CC(c1ccccc1)O3 (stereo unspecified),9%,5.9µM*,-28%,4.1µM*,?
COc1ccc(CCC(=O)N/N=C\c2cccs2)cc1,4%,9.3µM*,.,56%,.
Cc1ccc(C(=O)NCC(c2cccs2)S(=O)(=O)c2cccs2)cc1 (stereo unspecified),.,.,-22%,.,?
Cc1cc(C2CCCCC2)n(O)c(=O)c1,69%,0.74µM*,?,0.47µM*,4.5µM*
Oc1ccc(Cl)cc1CNc1nccs1,47%,?,?,?,?
COc1cc2cc(CN(C(=O)NC3CCCCC3)C3CCCC3)c(=O)[nH]c2cc1OC,3%,12µM*,9%,?,-4%
O=C(CSc1n[nH]c(-c2ccccn2)n1)Nc1ccccc1,-91%,1%,-24%,?,7.9µM*
C=C(C)COc1ccc(-c2ncncc2-c2ccc(Cl)cc2)c(O)c1,47%,5.2µM*,.,2.3µM*,.
CCOC(=O)NC1(C(F)(F)F)NC(=O)N(c2ccc(C)c(C)c2)C1=O (stereo unspecified),.,.,-5%,.,-3%
CCOc1ccc(-c2cc3c(=O)n(CC(=O)NCc4ccc(F)cc4)ccn3n2)cc1,.,.,8%,.,0%
CCSc1nnc(C(C)NC(=O)c2ccc(OC)cc2)n1C (stereo unspecified),.,.,-5%,.,-5%
COc1ccc(CCNC(=O)Cn2c(=O)nc(-c3ccccc3F)c3cc(Cl)ccc32)cc1OC,.,.,-4%,.,i
Nc1nc(-c2ccc(Cl)cc2)cc(C(F)(F)F)n1,0%,27%,-9%,7.4µM*,-3%
CCC(=O)Nc1sc(C(=O)Nc2ccccc2F)c(C)c1C(=O)OC,-6%,6%,-16%,2.1µM*,-7%
Cc1cc(C)cc(NC(=S)/N=C(\N)Nc2nc(C)c3ccccc3n2)c1,8%,?,-19%,13µM*,?
CCOC(=O)C1=C(CN2CCN(c3ccccc3)CC2)NC(=O)NC1c1ccc(C)cc1 (stereo unspecified),.,.,-7%,.,-12%
CC1CCN(S(=O)(=O)c2ccc3c(c2)N(CC(=O)NCCN(C)C)C(=O)CO3)CC1,.,.,7%,.,-6%
CCN(Cc1ccccc1)C(=O)Cn1cnc2c1c(=O)n(C)c(=O)n2C,-23%,13%,.,-7%,.
COc1cccc(CN(C)C(=O)/C=C/c2ccc(S(=O)(=O)N3CCCCCC3)cc2)c1,-4%,12µM*,-24%,12µM*,?
CCCCN1C(Nc2ccccc2)=NC[C@@H]1Cc1ccccc1,13%,?,-9%,36%,?

# Assay outcomes: PubChem BioAssay, National Center for Advancing Translational Sciences (NCATS)
